# From PubChem BioAssay
# Compounds with a hit are over-represented: about 3.7% of the library has one in this group of screens.
# A549 viability = counter-screen for Nrf2 inhibitors: cytotoxicity in A549 cells; A549 ARE-Fluc cells, CellTiter-Fluor viability, 18-24 h; Potency, µM (titrated, usually from 46 µM), without a hit: top-dose activity change, negative = cytotoxicity, usual class: inhibitors; 390,000 compounds, 0.16% hits; note: % is set by controls: 0 for no effect and ±100 for the full control effect
#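 A549 ARE_Fluc cells in 5% FBS OPTI-MEM were exposed to compounds in concentration-response for 18-24 h at 37 deg C. Viability was read by CellTiter-Fluor fluorescence (Ex 405/Em 525) after 30 min, before the luciferase read.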
# ELG1 repair inh = inhibitors of ELG1-dependent DNA repair in HEK293T cells | Potency, µM (titrated, usually from 46.1 µM), for the others: at the top dose activity change, negative = inhibition, hits mostly inhibitors | 330,000 compounds, 2.3% hits | AID 504467 | HEK293T ELG1-luciferase reporter, luminescence, 16 h; DNA damage induced by 5-fluorouridine; note: % is set by controls: 0 for no effect and ±100 for the full control effect; nearly all actives have a fitted effect of over 55% in size
#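 Reporter activity after DNA damage by 5-fluorouridine is monitored. Compound-treated cells incubate 16 hr at 37 °C, then ONE-Glo is added for 30 min before luminescence reading.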
# Nrf2 block = blocks Nrf2 signaling. 360,000 compounds, 2.1% hits. A549 ARE-Fluc reporter, luciferase luminescence, 18-24 h. AID 504444. Potency, µM (titrated, usually from 46 µM), inactives show top-dose activity change, negative = inhibition, most hits filed as inhibitors; note: % is set by controls: 0 for no effect and ±100 for the full control effect; nearly all actives have a fitted effect of over 60% in size
#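 Nrf2 function is reported as luminescence of an ARE-controlled luciferase in A549 cells. Compounds were tested at several concentrations, and a CellTiter-Fluor read on the same wells flagged cytotoxicity.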
# Nrf2 activator = activates Nrf2 signaling | AREc32 ARE-luciferase reporter (MCF7-derived line), luminescence, 24 h | Potency, µM (top dose mostly 46.1 µM), inactives show at the top dose activation, hits mostly activators | 410,000 compounds, 0.31% hits; note: % of control where 0% means no effect; nearly all actives have a fitted effect of over 65% in size
#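 ARE-driven firefly luciferase activity in AREc32 cells measured after a 24 hr compound exposure at 37 deg C, using Steady-Glo reagent and a 30 min room-temperature hold.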
# An asterisk follows results filed as active; ? = inconclusive; nt = no result given; [ ] = another dose, or the depositor's remark. Calls come from the whole dose curve; as a rule, active = well fitted curve in the direction sought with a large enough effect; inconclusive = small, poorly fitted or top-dose-only effect, or another doubt; inactive = no such curve, though single readings can be large; an effect the other way counts as inactive or inconclusive. Potency is the fitted concentration of half-maximal effect.
SMILES,A549 viability,ELG1 repair inh,Nrf2 block,Nrf2 activator
COc1ccc2c(c1)CCc1c(C(=O)Nc3ccn(Cc4ccc(C)cc4)n3)noc1-2,-25%,?,16µM*,0%
CCOCCn1c(=NC(=O)c2ccc(S(=O)(=O)N3CCOCC3)cc2)sc2cc(S(N)(=O)=O)ccc21,-1%,18µM*,?,0%
CC(NC(=O)c1ccncc1)c1ccccc1 (stereo not given),5%,11%,-8%,0%
COc1ccc(-n2nc(C(=O)NCC(=O)NCCC3=CCCCC3)c3ccccc3c2=O)cc1OC,3%,9.2µM*,-12%,3%
Cc1ccc(S(=O)(=O)N2CCN(c3cc4c(cc3[N+](=O)[O-])n(C)c(=O)n4C)CC2)cc1,0%,7.3µM*,?,6%
CCOC(=O)C1(CCCc2ccccc2)CCN(C(=O)c2cc(C)nc(C)n2)CC1,0%,-14%,-8%,0%
Cc1c(C(=O)NCCS(=O)(=O)N2CCN(c3ccccc3F)CC2)cccc1[N+](=O)[O-],-10%,15µM*,-7%,-1%
CCc1ccc(N2CCn3c2nc2c3c(=O)n(Cc3c(F)cccc3Cl)c(=O)n2C)cc1,-8%,nt,23µM*,-1%
CCOc1ccc(NC(=O)CN(C)C(=O)c2cn(-c3ccccc3)nc2-c2cccs2)cc1OCC,-6%,21µM*,-26%,1%
CNS(=O)(=O)c1cccc(C(=O)OCC(=O)c2ccc[nH]2)c1,-1%,9%,7%,0%
O=C1CCCN1CCCNC(=S)Nc1ccc(Nc2ccccc2)cc1,0%,15µM*,?,0%
Cc1nc(Nc2ccncc2)c2oc3ccccc3c2n1,-7%,16µM*,-22%,11%
O=C(NC1(C(F)(F)F)C(=O)Nc2c1c(=O)[nH]c(=O)n2-c1ccc(F)cc1)c1ccccc1 (stereo not given),-3%,nt,9%,0%
O=C(/C=C/c1cccs1)Nc1ccc(N2CCOCC2)c(S(=O)(=O)Nc2ccccc2Cl)c1,0%,?,-5%,8%
COc1ccc(-c2cc(C(F)(F)F)nc(SCC(=O)Nc3ccc(C(C)=O)cc3)n2)cc1,-29%,nt,23µM*,-1%
CC(CSC(=O)c1ccccc1)C(=O)N1c2ccccc2CC1C(=O)O (stereo not given),nt,nt,nt,4%
Cn1c(CNc2ccc(Cl)cc2)nnc1SCc1ccccc1,14%,-3%,29%,0%
O=C(Cc1cccs1)N/N=C/C=C/c1ccco1,12%,?,13%,13µM*
COc1ccc(CN(C(=O)CSc2nnc(-c3ccccc3F)o2)c2ccc(F)cc2)cc1,-6%,?,21µM*,-1%
COC(=O)c1c(NC(=O)Cc2cccs2)sc(C(=O)N2CCCCC2)c1C,2%,26µM*,?,0%
Cc1nnnn1/C(=C\c1ccccc1)C(=O)OCC(=O)NC(C)(C)C,?,16µM*,?,?
O=S(=O)(NCCc1csc2nc(-c3ccc(F)cc3)nn12)c1ccc2c(c1)OCCO2,-4%,nt,nt,0%
Cn1nc(C(=O)Nc2cccc(C(F)(F)F)c2)c2c1-c1ccccc1S(=O)(=O)C2,0%,nt,13%,4%
O=C(CN1CCN(Cc2ccccc2)CC1)NNC(=O)c1ccccc1,0%,7%,0%,-2%
Cc1[nH]c(=O)[nH]c(=O)c1C1N2CC3(C(C)C)CN1CC(C(C)C)(C2)C3=O (stereo not given),0%,nt,4%,0%
SMILES,A549 viability,ELG1 repair inh,Nrf2 block,Nrf2 activator
CC(C)Cn1c(N)c(C(=O)COC(=O)c2cccn2C)c(=O)n(C)c1=O,14%,9.2µM*,23µM*,-1%
CCOC(=O)c1cc(-c2ccccc2)sc1NC(=O)C(C)Sc1nnc(N)s1 (stereo not given),-6%,23µM*,?,3%
Cn1nnnc1SCC(=O)Nc1nc2c(F)c(F)c(F)cc2s1,-7%,?,12%,13%
O=C(CCc1ccc(Oc2cc([N+](=O)[O-])cc([N+](=O)[O-])c2)cc1)Nc1cccc(Cl)c1,-3%,-20%,-4%,1%
Cc1ccc(CN2CCc3c(OCC(=O)Nc4cc(C)ccc4C)cccc3C2=O)cc1,nt,23µM*,nt,nt
COc1ccc(OC)c(C2C(C(=O)c3cc4ccccc4o3)=C(O)C(=O)N2c2cc(C)on2)c1 (stereo not given),12µM*,-1%,?,3%
Cc1c(C(=O)NCc2ccc(F)cc2)oc2ccc(S(=O)(=O)N3CCCCC3)cc12,-1%,nt,nt,1%
Cc1ccc(-n2nc(C)c3c(C)c(CCC(=O)NCc4ccco4)c(C)nc32)cc1,1%,23µM*,-19%,1%
Cc1ccccc1NC(=O)C(=Cc1ccc(C(=O)O)cc1)C(=O)Nc1ccccc1C,?,12µM*,?,?
CC(NC(=O)CN1CCN(c2ccccc2F)CC1)c1ccccc1 (stereo not given),3%,-1%,-6%,0%
NC(=S)NN=C1CSSC1,nt,nt,nt,10µM*
Cc1ccccc1-n1c(=O)/c(=C\c2ccco2)s/c1=C(/C#N)C(=O)Nc1ccccc1,-4%,4.6µM*,11%,0%
Cc1sc2ncnc(SCc3ccco3)c2c1C,9%,?,-9%,3.2µM*
CCN(C(=O)c1c(C)oc2ncn(CC(C)C)c(=O)c12)c1cccc(Cl)c1,-2%,nt,13%,0%
Cn1c(CSCc2ccc(Cl)cc2)nnc1SCC(=O)Nc1nccs1,-1%,?,?,-1%
c1ccc(CN2CCC(Nc3ncnc4sccc34)CC2)cc1,13%,6.5µM*,2%,2%
CCOc1ccc(NC(=O)N2CCC(N3CCCCC3)CC2)cc1,8%,nt,9%,0%
COc1ccc(CCNS(=O)(=O)c2ccc(N3CCCC3=O)cc2)cc1,-11%,nt,26µM*,1%
Cc1ccc(C)c(CN2CCSCC2)c1,6%,-1%,8%,0%
Cc1ccc(S(=O)(=O)N2CCN(C(=O)CSC(=S)N3CCCC3)CC2)c(C)c1,0%,?,?,11%
CSc1nn(CC(=O)Nc2cc(C)ccc2C)c(N)c1S(=O)(=O)c1ccccc1,-4%,nt,21µM*,0%
COc1cccc(CNc2nc3c(-c4cccc(C)c4)nnn3c3ccccc23)c1,9%,nt,10%,1%
COC(=O)CC1(C(=O)OC)Oc2ccc(Br)cc2C(=O)N1c1ccc(Br)cc1Cl (stereo not given),-24%,23µM*,16µM*,0%
O=[N+]([O-])c1ccc(N2CCCC2)nc1N1CCCC1,-17%,-1%,-9%,4%
O=C1CN(C(=O)c2c(F)cccc2F)C(c2ccccc2)c2cc(Br)ccc2N1 (stereo not given),?,3%,?,5%
CCCCn1cc2c(c1-c1ccccc1Br)c(=O)n(C)c(=O)n2C,-3%,nt,-18%,3%
Cc1cccc(C(=O)Nc2ccc(-c3nc4cc(C(C)C)ccc4o3)cc2)c1,2%,nt,15µM*,5%
Cc1cc(N2CCCC(C(=O)Nc3ccc4c(c3)CCC4)C2)n2ncnc2n1 (stereo not given),-14%,?,13µM*,0%
Cc1cc(Nc2cc(F)ccc2C)nc(-n2nc(C)cc2C)n1,-14%,nt,nt,-1%
